TRPM1 prom inh: inhibitors of MITF-driven TRPM1 promoter in melanoma cells | inhibition, % at 12.5 µM | SK-MEL-5 TRPM1 promoter luciferase, 24 h | 330,000 compounds, 0.83% hits | AID 488899;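 active = mean inhibition across replicates of 60% or more, whatever share of single replicates reaches that level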
EBV LMP1 NFkB: reduces LMP1-driven NF-kappaB luciferase signal; LMP1-induced NF-kappaB luciferase reporter cells, luminescence; inhibition, % at 12.5 µM; 350,000 compounds, 0.69% hits; in the data active = inhibition above about 41%
TROY NFkB inh: TROY signaling inhibition; Q293 LMP1-TROYcd NF-kB luciferase reporter, 4 h; inhibition, % at 10 µM; 360,000 compounds, 0.98% hits; AID 1347056;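 active = compounds whose plate-normalised and pattern-corrected inhibition of the luciferase reporter signal at the single screening dose is 50% or more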
Shn3 3UTR inh: inhibitors of Schnurri-3 3'UTR reporter in osteoblasts | inhibition, % at 12.5 µM | 360,000 compounds, 0.52% hits | Clone20 osteoblast Shn3 3'UTR firefly luciferase, 24 h;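 active = mean inhibition of at least 75% with every replicate also reaching 75%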
Peg3 prom inh: inhibitors of Peg3 promoter; 360,000 compounds, 1.7% hits; inhibition, % at 20 µM; HeLa PEG-Prom luciferase reporter, luminescence, overnight;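 active = inhibition of at least 50% at 20 µM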
TWEAK Fn14 block: TWEAK-Fn14 signaling inhibition | 360,000 compounds, 2% hits | inhibition, % at 10 µM | TWEAK-stimulated Fn14 reporter cells, luciferase luminescence, 8 h; in the data active = inhibition above about 50%
A number is an active result. An excerpt weighted towards active compounds, which were near 4.1% of everything screened.

Results for CN(C)C(=O)COc1ccc2ccc(=O)oc2c1 ?
TRPM1 prom inh: inactive; EBV LMP1 NFkB: inactive; TROY NFkB inh: inactive; Shn3 3UTR inh: inactive; Peg3 prom inh: inactive; TWEAK Fn14 block: inactive

How did Cc1ccc([N+](=O)[O-])cc1N/C=C/C(=O)c1ccco1 do in these assays?
TRPM1 prom inh: inactive; EBV LMP1 NFkB: inactive; TROY NFkB inh: inactive; Shn3 3UTR inh: inactive; Peg3 prom inh: inactive; TWEAK Fn14 block: inactive

What do the screens show for `Cc1ccc(S(=O)(=O)CC(CN2CCOCC2)N2CCOCC2)cc1` (stereo unspecified)?
TRPM1 prom inh: inactive; EBV LMP1 NFkB: inactive; TROY NFkB inh: inactive; Shn3 3UTR inh: inactive; Peg3 prom inh: inactive; TWEAK Fn14 block: inactive

How did COc1cc(CN2CCC(Cc3ccccc3)CC2)c([N+](=O)[O-])cc1OC do in these assays?
TRPM1 prom inh: inactive; EBV LMP1 NFkB: inactive; TROY NFkB inh: inactive; Shn3 3UTR inh: inactive; Peg3 prom inh: inactive; TWEAK Fn14 block: 80

Results for COc1ccc(C(=O)NN(C)c2nc(C(F)(F)F)nc3ccccc23)cc1 ?
TRPM1 prom inh: inactive; EBV LMP1 NFkB: inactive; TROY NFkB inh: 55; Shn3 3UTR inh: inactive; Peg3 prom inh: inactive; TWEAK Fn14 block: 52

How did CN(C)c1cc(NC(=O)CNC(C)(C)C)c2ccccc2n1 do in these assays?
TRPM1 prom inh: inactive; EBV LMP1 NFkB: inactive; TROY NFkB inh: inactive; Shn3 3UTR inh: inactive; Peg3 prom inh: inactive; TWEAK Fn14 block: 51

Results for COc1cc(OC)c2c(-c3cccc(-c4ccc(C#N)cc4)c3)cc(=O)oc2c1 ?
TRPM1 prom inh: inactive; EBV LMP1 NFkB: inactive; TROY NFkB inh: inactive; Shn3 3UTR inh: inactive; Peg3 prom inh: inactive; TWEAK Fn14 block: inactive

What do the screens show for `O=C1c2cccc(NCCCNCCO)c2C(=O)c2cccc(NCCCNCCO)c21`?
TRPM1 prom inh: 86; EBV LMP1 NFkB: inactive; TROY NFkB inh: inactive; Shn3 3UTR inh: inactive; Peg3 prom inh: 109; TWEAK Fn14 block: inactive

What do the screens show for `C[C@H](O)C#Cc1ccc2c(c1)O[C@@H](CN(C)Cc1ccc(-c3ccccc3)cc1)[C@H](C)CN([C@@H](C)CO)S2(=O)=O`?
EBV LMP1 NFkB: inactive; TROY NFkB inh: inactive; Shn3 3UTR inh: inactive; Peg3 prom inh: inactive; TWEAK Fn14 block: inactive

How did N/C(=N\OC(=O)c1ccccc1Cl)c1ccncc1 do in these assays?
TRPM1 prom inh: inactive; EBV LMP1 NFkB: inactive; TROY NFkB inh: inactive; Shn3 3UTR inh: inactive; Peg3 prom inh: inactive; TWEAK Fn14 block: inactive

Results for CCc1ccc2c(c1)C1(C(=O)N2)N2CCCC2C(C(=O)c2ccc3ccccc3c2)C12C(=O)Nc1ccccc12 (stereo unspecified) ?
TRPM1 prom inh: inactive; EBV LMP1 NFkB: inactive; TROY NFkB inh: inactive; Shn3 3UTR inh: inactive; Peg3 prom inh: 104.0; TWEAK Fn14 block: inactive

How did Nc1nc(F)nc2c1ncn2[C@@H]1O[C@H](CO)[C@@H](O)[C@@H]1O do in these assays?
TRPM1 prom inh: inactive; EBV LMP1 NFkB: inactive; TROY NFkB inh: inactive; Shn3 3UTR inh: inactive; Peg3 prom inh: inactive; TWEAK Fn14 block: inactive

How did CC(Nc1nc(-c2ccc(F)cc2)cs1)c1nc2cc(Cl)c(Cl)cc2n1CCOCCO (stereo unspecified) do in these assays?
TRPM1 prom inh: inactive; EBV LMP1 NFkB: inactive; TROY NFkB inh: inactive; Shn3 3UTR inh: inactive; Peg3 prom inh: inactive; TWEAK Fn14 block: 51

Results for O=C(c1ccc(-c2nnc(-c3ccccc3)o2)cc1)N1CCCCCC1 ?
TRPM1 prom inh: inactive; EBV LMP1 NFkB: inactive; TROY NFkB inh: inactive; Shn3 3UTR inh: inactive; Peg3 prom inh: inactive; TWEAK Fn14 block: 57

Results for COc1ccc(Br)cc1/C=C/C(=O)Nc1ccc2ccccc2c1 ?
TRPM1 prom inh: inactive; EBV LMP1 NFkB: inactive; TROY NFkB inh: inactive; Shn3 3UTR inh: inactive; Peg3 prom inh: inactive; TWEAK Fn14 block: inactive

Results for CCOC(=O)C1CCCCN1C(=O)CCc1c(C)nc2cc(-c3ccccc3)nn2c1C (stereo unspecified) ?
EBV LMP1 NFkB: inactive; TROY NFkB inh: inactive; Shn3 3UTR inh: inactive; Peg3 prom inh: inactive; TWEAK Fn14 block: 68.7

How did CC(=O)c1c(O)cc(O)cc1CC(=O)O do in these assays?
TRPM1 prom inh: inactive; EBV LMP1 NFkB: inactive; TROY NFkB inh: inactive; Shn3 3UTR inh: inactive; Peg3 prom inh: inactive; TWEAK Fn14 block: inactive

How did Cc1ccc(C(=O)N/C(=C\c2ccc(-c3cccc([N+](=O)[O-])c3)o2)C(=O)NCCCN2CCOCC2)cc1 do in these assays?
TRPM1 prom inh: inactive; EBV LMP1 NFkB: inactive; TROY NFkB inh: inactive; Shn3 3UTR inh: inactive; Peg3 prom inh: 94; TWEAK Fn14 block: inactive

What do the screens show for `Cc1cc(Cn2nc(-c3ccccc3)cc2C(=O)NCc2cccs2)on1`?
TRPM1 prom inh: inactive; EBV LMP1 NFkB: inactive; TROY NFkB inh: inactive; Shn3 3UTR inh: inactive; Peg3 prom inh: inactive; TWEAK Fn14 block: inactive

How did CC(C)Oc1ccc(OCCSc2nc3ccccc3n2CC(=O)O)cc1 do in these assays?
TRPM1 prom inh: inactive; EBV LMP1 NFkB: inactive; TROY NFkB inh: inactive; Shn3 3UTR inh: inactive; Peg3 prom inh: inactive; TWEAK Fn14 block: inactive

Results for Cc1cc(OCC(=O)Nc2ccncc2)ccc1Br ?
TRPM1 prom inh: inactive; EBV LMP1 NFkB: inactive; Shn3 3UTR inh: inactive; Peg3 prom inh: inactive; TWEAK Fn14 block: 88

Results for COc1ccc(-c2ccc(SC)nn2)cc1 ?
TRPM1 prom inh: inactive; EBV LMP1 NFkB: inactive; TROY NFkB inh: inactive; Shn3 3UTR inh: inactive; Peg3 prom inh: inactive; TWEAK Fn14 block: 88

Results for CCN(c1ccccc1)S(=O)(=O)c1ccc(Cl)c(NC(=O)CN2C(=O)NC3(CCCC3)C2=O)c1 ?
TRPM1 prom inh: inactive; EBV LMP1 NFkB: inactive; TROY NFkB inh: inactive; Peg3 prom inh: inactive; TWEAK Fn14 block: inactive

What do the screens show for `Cc1ccc(S(=O)(=O)N(CC(=O)N=Nc2c(O)[nH]c3ccccc23)c2cccc(C)c2)cc1`?
TRPM1 prom inh: inactive; EBV LMP1 NFkB: inactive; TROY NFkB inh: inactive; Shn3 3UTR inh: inactive; Peg3 prom inh: inactive; TWEAK Fn14 block: 52

How did O=C(OCc1nc2ccc(Cl)cc2n1CCO)c1ccccc1 do in these assays?
TRPM1 prom inh: inactive; EBV LMP1 NFkB: inactive; TROY NFkB inh: inactive; Shn3 3UTR inh: inactive; Peg3 prom inh: inactive; TWEAK Fn14 block: inactive

How did CN(C)c1cc[n+](CC(=O)c2ccc(-c3ccccc3)cc2)cc1 do in these assays?
TRPM1 prom inh: 70; EBV LMP1 NFkB: inactive; TROY NFkB inh: inactive; Shn3 3UTR inh: inactive; Peg3 prom inh: inactive; TWEAK Fn14 block: inactive

Results for Nc1ncc([N+](=O)[O-])c(N2CCCCCC2)n1 ?
TRPM1 prom inh: inactive; EBV LMP1 NFkB: inactive; TROY NFkB inh: inactive; Shn3 3UTR inh: inactive; Peg3 prom inh: inactive; TWEAK Fn14 block: 74.8

What do the screens show for `CCOC(=O)c1c(C)[nH]c(C(=O)COC(=O)[C@H](C)N2C(=O)C3CCCCC3C2=O)c1C` (stereo partly specified)?
TRPM1 prom inh: inactive; EBV LMP1 NFkB: inactive; TROY NFkB inh: inactive; Shn3 3UTR inh: 92.7; Peg3 prom inh: inactive; TWEAK Fn14 block: inactive

How did O=C(Nc1ccc(-c2nc3cccnc3s2)cc1)c1ccco1 do in these assays?
EBV LMP1 NFkB: inactive; TROY NFkB inh: inactive; Shn3 3UTR inh: inactive; Peg3 prom inh: inactive; TWEAK Fn14 block: 58

Assay outcomes as filed in PubChem BioAssay.
